# HSF1 inh: HSF1 inhibitors in luciferase reporter cells, primary screen, cell-based, NIH3T3, luminescence | 0.77% of 300,000 active | activity change, negative = inhibition, % at 7.5 µM (by protocol) | NIH3T3-HGL HSE-luciferase, MG132-induced, luminescence 8 h; stronger effect = lower value;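 active means more than half of replicate wells show activity change below -50%, luminescence cut by over half; inconclusive means some wells, but at most half, below -50%; inactive means no replicate well below -50%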;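 further: luciferase reports HSF-1 transcriptional activity via heat shock element; 0% = median of DMSO wells and -100% = zero luminescence signal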
# HSP90 refold inh: HSP90 inhibitors, primary screen, cell lysate, luminescence | inhibition, % at 5.6 µM | Rabbit reticulocyte lysate, luciferase refolding luminescence, 3 h | 0.91% of 290,000 active | Heat shock protein HSP 90 (rabbit reticulocyte lysate; luciferase refolding);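 active means inhibition above the screen-wide mean plus 3 SD, computed separately per campaign, cut at about 16% in these data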;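 further: 0% = DMSO wells and 100% = 60 µM geldanamycin wells; inhibitors lower the luminescence because luciferase stays unfolded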
# STAT3 inh: IL-6 driven STAT3 reporter inhibitors, primary screen, U3A cells, luciferase, luminescence, MLSCN library; 0.89% of 190,000 active; inhibition, % at 5.5 µM; IL-6 STAT3-luciferase reporter; host cell line lacks STAT1;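 active means inhibition above the mean inhibition across all screened compounds plus 3 SD, cut at about 44% in these data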;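 further: 0% = DMSO only wells and 100% = 100 µM nifuroxazide control wells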
# STAT1 inh: STAT1 signaling inhibitors, primary screen, cell-based, HTS, luciferase reporter. NIH 3T3 STAT1-luciferase reporter, IFN-gamma, luminescence. inhibition, % at 5.5 µM. 0.35% of 200,000 active;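 active means inhibition above a set limit, the mean inhibition across all tested compounds plus 3 SD, cut at about 34% in these data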;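 further: 0% = IFN-gamma with DMSO and 100% = IFN-gamma with 300 µM nifuroxazide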
# TRAIL sens C8: viability loss with TRAIL in NB7+C8 cells, primary screen, TRAIL sensitizer project, cell-based, ATPlite luminescence; inhibition (viability loss, TRAIL sensitization), % at 10 µM; 1% of 360,000 active; AID 624354, 2012;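 active means compounds causing at least 50% loss of cell viability in the single-dose screen, relative to plate controls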
# PPC-1+TRAIL kill: compounds killing PPC-1 cancer cells with TRAIL present, primary screen, TRAIL potentiator project, ATPLite luminescence, uHTS | PPC-1 cells + TRAIL, ATPLite viability luminescence | cell killing (% activity), % at 4 µM or 5 µM | 0.41% of 220,000 active | AID 1443, 2008;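 active means cell killing above 50% in the first pass at 4 µM, then a duplicate retest at 5 µM averaging 50% or more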;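 further: plate controls were cells with TRAIL plus DMSO for no effect and medium-only wells lacking cells for full effect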
# Numbers without * were called inactive; ? = inconclusive; / = no result given; ! = a repeat was not active. Rows were chosen to be rich in hits. Some 2.4% of all compounds tested hit in one or more screens of this group.
SMILES,HSF1 inh,HSP90 refold inh,STAT3 inh,STAT1 inh,TRAIL sens C8,PPC-1+TRAIL kill
Cc1ccccc1-c1cnc(C(O)c2ccc(Cl)cc2)[nH]1 (centres undefined),/,/,/,/,-14,/
Nc1c(C(=O)N2CCOCC2)sc2nc3c(cc12)CCCC3,-10,3,/,/,57*,/
COc1cccc(CC(=O)N[C@@H](CCSC)c2nc3ccccc3[nH]2)c1,-54*,1,-8,3,-8,-1
COc1ccc(N=c2scc(-c3ccc(S(=O)(=O)N4CCOCC4)cc3)n2CCCO)cc1,/,-2,44*,25,/,7
O=C1c2cccnc2-c2ncccc21,8,8,9,9,-3,19
Cc1cc(C)c(S(=O)(=O)Nc2ccc(N(C)C)cc2)c(C)c1-n1cnnn1,-65*,-5,/,/,-3,/
Cc1ccc(N(CC(=O)NCCSCc2ccco2)S(C)(=O)=O)cc1,-54*,2,-5,-1,-12,18
c1ccc2c(-c3cc(NCc4ccncc4)n4nccc4n3)cccc2c1,/,/,/,/,-11,/
COc1cccc(-c2[nH]nc3c2C(c2ccsc2)C(C#N)=C(N)O3)c1 (centres undefined),10,16*,5,15,-21,16
COc1ccc(N=c2oc3ccc(OC)cc3cc2-c2nc3ccccc3[nH]2)cc1,31,1,-46,-29,43,26
Oc1ccc(/C=N/Nc2ccc(C(F)(F)F)cn2)cc1,45,-1,19,-76,7,-8
N/C(CCS(=O)(=O)c1ccc(Cl)cc1)=N\OC(=O)c1ccc(Cl)cc1,-5,-2,/,/,74*,2
COCCN1C(=O)CN(S(C)(=O)=O)CC1(C)C(=O)Nc1ccc2c(c1)OCCO2 (centres undefined),/,/,/,/,11,/
Cc1c(C(=O)Nc2cccnc2)oc2ccc(Br)cc12,20,-3,/,/,50*,/
NC(Cc1ccc(C(F)(F)F)cc1)c1csc(NC(=O)Nc2ccccc2Oc2ccccc2)n1 (centres undefined),/,/,/,/,87*,/
Cn1cnc([N+](=O)[O-])c1S(=O)(=O)Oc1ccc(Cl)cc1,/,/,/,/,19,/
O=c1oc(-c2cccs2)nc2sc3c(c12)CCCC3,36,0,-14,-9,-4,-9
Cc1ccc(NC(=O)c2ccc3nsnc3c2)c(Cl)c1,19,10,/,/,58*,/
COc1cccc(NC(=O)c2ccc(OC(F)(F)F)cc2)c1,17,/,/,/,49*,/
CCOC(=O)N1C(=O)[C@@](CC)(c2ccccc2)N1C(=O)OCC,-55*,0,/,/,-8,/
CC(=O)Nc1cccc(NC(=O)Cc2cccs2)c1,1,-3,/,/,-20,/
CN(C)/C=C/C(=O)c1ccc2noc(-c3ccc(F)cc3)c2c1,2,16,/,/,-1,/
O=c1c2[nH]c3ccccc3c2ncn1CCC1=CCCCC1,24,0,4,-20,17,19
CC[N+]1(C)CCC(O)(/C=C/c2ccccc2)C(C(=O)/C=C/c2ccccc2)C1 (centres undefined),/,/,/,/,18,/
Cc1ccc2[nH]c3c(N4CCc5ccccc5C4)ncnc3c2c1,52,-1,73*,33,32,3
SMILES,HSF1 inh,HSP90 refold inh,STAT3 inh,STAT1 inh,TRAIL sens C8,PPC-1+TRAIL kill
CCOC(=O)c1sc(-c2ccc(F)cc2)cc1N,28,-1,-4,-27,4,21
COc1cccc(OC)c1NC(=O)Cc1nn(C)c(=O)c2ccccc12,5,2,4,4,-4,14
COc1cc(S(=O)(=O)n2nnc3ccccc32)c(OC)cc1Cl,-11,1,18,35*,2,7
CCc1ccc(C(=O)N/N=C(\C)c2ccncc2)s1,-74*,-2,/,/,24,/
CCn1c(C)nc2cc(OC)ccc21,-2,1,5,-7,-10,28
O=S(=O)(Oc1ccccc1)c1ccc(Cl)c(Cl)c1,/,/,/,/,-2,/
Cc1c(O)ccc(/C=N/Nc2nc(-c3cccnc3)nc3ccccc23)c1O,-5,-5,/,/,40,0
CC1=C(C(=O)Nc2ccccc2)C(c2ccc(C)cc2)N=C(Nc2nc3ccccc3o2)N1 (centres undefined),38,2,16,-6,50*,8
NS(=O)(=O)c1ccc(N/N=C/c2cn(-c3ccccc3)nc2-c2ccccc2)c([N+](=O)[O-])c1,-8,-4,6,-16,54*,28
CC1CN(C)C(C)CC1OC(=O)C(c1ccccc1)c1ccccc1 (centres undefined),-2,/,/,/,-16,/
COc1cc2c(=O)n(Cc3ccccc3)c(=O)n(CC(=O)NCC3CCCO3)c2cc1OC (centres undefined),-3,2,4,-5,9,8
CC(C)(C)C1CCC(=NNC(=O)c2cc3c(s2)CCCC3)CC1 (centres undefined),7,5,10,1,-12,-2
CC(O)CNCCCCOc1ccc(OCc2ccccc2)cc1 (centres undefined),17,-1,4,-9,15,17
COCc1cn(-c2nc3ccccc3s2)nn1,/,/,/,/,-13,/
Cc1[nH][nH]c(=O)c1C(c1ccc(-c2ccc(F)cc2)o1)c1c(C)[nH][nH]c1=O,19,5,-8,-17,-2,-4
CCOc1ccc2nc(NC(=O)c3cccc(-c4cc5ccccc5oc4=O)c3)sc2c1,5,0,-10,-2,71*,1
Nc1c2c(nc3sc4c(c13)CCCC4)-c1ccccc1CC2,-14,9,/,/,66*,42
O=C(O)CC(Cc1ccc(Br)cc1)C(=O)O (centres undefined),-76*,0,2,-3,-6,-7
O=C(C#Cc1ccccc1)c1ccccc1,/,/,/,/,93*,/
CCCCN(C)CCNC(=O)c1cc2c(-c3ccccc3F)nn(C)c2s1,-63*,0,/,/,-3,/
Cc1cccc(C)c1-n1nnnc1-c1nc2cc3ccccc3cc2[nH]c1=O,/,/,/,/,6,/
CC(/C=C1\SC(=S)N(CCC(=O)Nc2ccccc2O)C1=O)=C\c1ccccc1,-69*,6,/,/,9,/
O=C(N/N=C/C(Cl)=C/c1ccccc1)c1ccccn1,13,4,25,-24,56*,45
COc1ccc(Br)cc1/C=N/NC(=O)c1ccc(COc2ccc3c(c2)CCC3)o1,17,10,-8,-13,-5,-1
COc1cc(NCCCCC(C)N)c2nccc(C)c2c1 (centres undefined),/,/,/,/,54*,/
O=S(=O)(c1ccc2c(c1)OCCO2)N1CCN(c2ncnc3sccc23)CC1,10,1,61*,38*,34,32

# High-throughput results deposited in PubChem BioAssay by several laboratories.
